Results on 13 molecules are retold here after ChEMBL document CHEMBL1961873, “Compounds: GSK PKIS; Assays: Nanosyn kinase panel” (2012).

SMILES strings stand for the structures.

Assay [1] addresses Serine/threonine-protein kinase 26 (Homo sapiens) (UniProt Q9P289). The settings on record: at 1 µM.
For assay [2], the target named is Serine/threonine-protein kinase PAK 1 (Homo sapiens) (UniProt Q13153). The settings on record: at 0.1 µM.
For assay [3] the target is unchanged. As to conditions: at 1 µM.
For assay [4], the target named is Serine/threonine-protein kinase PAK 2 (Homo sapiens) (UniProt Q13177). As to conditions: at 0.1 µM.
The target is the same in assay [5]. As to conditions: at 1 µM.
For assay [6], the target named is Serine/threonine-protein kinase PAK 3 (Homo sapiens) (UniProt O75914). As to conditions: at 0.1 µM.
Assay [7] has the same target. As to conditions: at 1 µM.
In assay [8] the target is Serine/threonine-protein kinase PAK 5 (Homo sapiens) (UniProt Q9P286). The settings on record: at 0.1 µM.
For assay [9] the target is unchanged. The settings on record: at 1 µM.
Assay [10] concerns the target Serine/threonine-protein kinase PAK 6 (Homo sapiens) (UniProt Q9NQU5). The settings on record: at 0.1 µM.
For assay [11] the target is unchanged. The settings on record: at 1 µM.
Assay [12] concerns Tyrosine-protein kinase ABL1 (Homo sapiens), P00519 [E255K]. The settings on record: at 0.1 µM.
For assay [13] the test system is unchanged. As to conditions: at 1 µM.
Assay [14] relates to Tyrosine-protein kinase ABL1 (Homo sapiens), P00519 [H396P]. The settings on record: at 0.1 µM.
The test system is the same in assay [15]. The settings on record: at 1 µM.
For assay [16], the system named is Tyrosine-protein kinase ABL1 (Homo sapiens), P00519 [M351T]. The settings on record: at 0.1 µM.
The test system is the same in assay [17]. As to conditions: at 1 µM.
Assay [18] deals with Tyrosine-protein kinase ABL1 (Homo sapiens), P00519 [Q252H]. The settings on record: at 0.1 µM.
For assay [19] the test system is unchanged. As to conditions: at 1 µM.
Assay [20] relates to Tyrosine-protein kinase ABL1 (Homo sapiens), P00519 [T315I]. As to conditions: at 0.1 µM.

Chain of Serine/threonine-protein kinase PAK 2 (Homo sapiens) (Q13177 whole entry): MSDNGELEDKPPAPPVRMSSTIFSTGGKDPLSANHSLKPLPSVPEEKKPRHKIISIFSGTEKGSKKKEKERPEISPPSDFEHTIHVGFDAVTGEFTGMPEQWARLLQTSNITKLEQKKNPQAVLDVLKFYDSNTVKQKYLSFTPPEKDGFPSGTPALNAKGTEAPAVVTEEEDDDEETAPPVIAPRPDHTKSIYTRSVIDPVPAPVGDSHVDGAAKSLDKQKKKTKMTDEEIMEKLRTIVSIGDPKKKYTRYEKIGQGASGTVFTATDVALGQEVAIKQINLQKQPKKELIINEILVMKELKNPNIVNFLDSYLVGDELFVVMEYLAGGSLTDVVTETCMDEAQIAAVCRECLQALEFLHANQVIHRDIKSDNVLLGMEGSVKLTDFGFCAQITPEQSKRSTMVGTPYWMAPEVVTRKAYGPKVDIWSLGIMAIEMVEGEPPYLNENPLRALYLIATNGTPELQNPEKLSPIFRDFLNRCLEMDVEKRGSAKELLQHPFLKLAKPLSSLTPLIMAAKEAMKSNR
Chain of Serine/threonine-protein kinase PAK 5 (Homo sapiens) (Q9P286 whole entry, looked up): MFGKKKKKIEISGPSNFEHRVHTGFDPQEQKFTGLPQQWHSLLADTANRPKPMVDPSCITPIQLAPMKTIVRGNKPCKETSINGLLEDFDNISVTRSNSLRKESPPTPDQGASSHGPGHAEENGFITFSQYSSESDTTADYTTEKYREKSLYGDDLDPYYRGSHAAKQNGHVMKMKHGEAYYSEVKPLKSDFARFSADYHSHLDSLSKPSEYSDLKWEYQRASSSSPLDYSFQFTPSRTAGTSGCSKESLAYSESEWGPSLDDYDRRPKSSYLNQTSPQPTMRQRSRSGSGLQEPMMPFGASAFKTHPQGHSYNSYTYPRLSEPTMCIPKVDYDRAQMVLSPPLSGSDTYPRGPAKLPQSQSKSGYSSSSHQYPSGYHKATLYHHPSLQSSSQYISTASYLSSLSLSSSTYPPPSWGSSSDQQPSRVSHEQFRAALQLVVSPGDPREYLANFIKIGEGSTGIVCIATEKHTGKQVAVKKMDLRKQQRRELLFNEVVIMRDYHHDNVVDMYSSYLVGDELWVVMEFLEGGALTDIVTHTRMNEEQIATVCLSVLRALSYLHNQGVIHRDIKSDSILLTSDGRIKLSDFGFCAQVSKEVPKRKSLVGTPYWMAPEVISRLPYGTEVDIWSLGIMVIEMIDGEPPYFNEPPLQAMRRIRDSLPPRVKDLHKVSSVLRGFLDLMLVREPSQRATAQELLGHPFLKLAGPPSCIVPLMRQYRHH
Chain of Serine/threonine-protein kinase PAK 6 (Homo sapiens) (Q9NQU5 whole entry, looked up): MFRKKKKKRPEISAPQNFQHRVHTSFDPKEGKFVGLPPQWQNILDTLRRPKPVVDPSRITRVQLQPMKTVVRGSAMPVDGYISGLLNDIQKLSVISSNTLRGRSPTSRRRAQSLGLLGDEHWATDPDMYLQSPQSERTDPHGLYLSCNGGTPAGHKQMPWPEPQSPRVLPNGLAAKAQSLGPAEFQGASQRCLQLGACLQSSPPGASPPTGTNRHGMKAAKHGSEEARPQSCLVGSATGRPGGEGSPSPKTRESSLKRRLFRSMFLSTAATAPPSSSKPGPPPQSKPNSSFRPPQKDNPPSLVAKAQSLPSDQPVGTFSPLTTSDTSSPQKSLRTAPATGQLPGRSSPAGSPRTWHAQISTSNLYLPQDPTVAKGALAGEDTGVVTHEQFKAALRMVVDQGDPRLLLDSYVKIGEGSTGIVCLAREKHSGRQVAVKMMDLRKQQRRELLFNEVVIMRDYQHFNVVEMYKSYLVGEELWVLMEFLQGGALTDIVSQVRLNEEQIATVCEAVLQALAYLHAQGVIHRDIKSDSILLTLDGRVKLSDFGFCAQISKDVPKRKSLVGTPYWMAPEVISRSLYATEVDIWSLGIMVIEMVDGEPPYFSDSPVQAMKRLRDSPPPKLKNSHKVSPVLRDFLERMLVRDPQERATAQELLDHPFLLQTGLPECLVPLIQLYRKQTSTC
Chain of Serine/threonine-protein kinase PAK 1 (Homo sapiens) (Q13153 whole entry): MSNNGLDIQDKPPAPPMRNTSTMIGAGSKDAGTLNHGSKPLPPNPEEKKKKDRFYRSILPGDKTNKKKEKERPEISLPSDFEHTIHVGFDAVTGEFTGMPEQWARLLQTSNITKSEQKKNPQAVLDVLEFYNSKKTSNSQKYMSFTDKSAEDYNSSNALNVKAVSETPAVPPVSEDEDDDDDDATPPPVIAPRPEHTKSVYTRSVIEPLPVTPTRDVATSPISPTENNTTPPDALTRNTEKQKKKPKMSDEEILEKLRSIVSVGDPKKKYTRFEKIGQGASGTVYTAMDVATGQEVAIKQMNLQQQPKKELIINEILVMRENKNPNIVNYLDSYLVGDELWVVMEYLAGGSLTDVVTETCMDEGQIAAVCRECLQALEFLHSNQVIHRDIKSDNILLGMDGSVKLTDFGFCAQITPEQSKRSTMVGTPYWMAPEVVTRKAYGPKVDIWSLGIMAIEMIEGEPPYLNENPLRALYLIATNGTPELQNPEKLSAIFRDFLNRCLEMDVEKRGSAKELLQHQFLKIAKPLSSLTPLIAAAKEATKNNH
Chain of Serine/threonine-protein kinase PAK 3 (Homo sapiens) (O75914 whole entry, looked up): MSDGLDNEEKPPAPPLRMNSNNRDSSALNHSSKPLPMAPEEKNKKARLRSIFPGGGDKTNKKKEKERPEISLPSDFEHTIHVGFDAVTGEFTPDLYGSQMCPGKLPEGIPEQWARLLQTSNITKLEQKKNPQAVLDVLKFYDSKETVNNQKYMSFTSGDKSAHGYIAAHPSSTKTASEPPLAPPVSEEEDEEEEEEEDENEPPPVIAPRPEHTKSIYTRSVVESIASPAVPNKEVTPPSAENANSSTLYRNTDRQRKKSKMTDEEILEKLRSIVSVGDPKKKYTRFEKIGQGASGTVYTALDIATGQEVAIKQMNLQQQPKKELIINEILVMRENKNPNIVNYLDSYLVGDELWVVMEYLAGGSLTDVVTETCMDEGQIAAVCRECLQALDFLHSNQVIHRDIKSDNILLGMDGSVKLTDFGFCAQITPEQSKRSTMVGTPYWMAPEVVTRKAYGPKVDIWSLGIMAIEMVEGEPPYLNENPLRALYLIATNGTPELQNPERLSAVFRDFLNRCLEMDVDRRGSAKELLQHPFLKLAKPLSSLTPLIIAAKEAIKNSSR
Chain of Serine/threonine-protein kinase 26 (Homo sapiens) (Q9P289 2-416 limits assumed): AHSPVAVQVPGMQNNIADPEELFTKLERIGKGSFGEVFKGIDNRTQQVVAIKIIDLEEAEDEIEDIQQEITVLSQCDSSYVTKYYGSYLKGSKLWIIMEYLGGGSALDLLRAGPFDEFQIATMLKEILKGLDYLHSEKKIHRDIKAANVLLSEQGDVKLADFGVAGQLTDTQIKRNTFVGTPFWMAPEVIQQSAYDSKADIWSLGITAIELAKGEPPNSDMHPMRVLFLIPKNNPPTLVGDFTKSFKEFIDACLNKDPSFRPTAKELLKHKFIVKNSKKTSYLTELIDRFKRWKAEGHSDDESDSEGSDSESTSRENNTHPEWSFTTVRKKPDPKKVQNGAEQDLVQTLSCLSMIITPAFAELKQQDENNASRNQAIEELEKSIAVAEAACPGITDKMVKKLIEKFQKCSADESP

Turning to `COc1ccc2cc(-c3c(-c4ccncc4)nc(-c4ccc([S+](C)[O-])cc4)n3C)ccc2c1` (stereo not given), the inhibition in assay [1] is -1.05%; in [2], 4.83%; in assay [3], 2.57%; in [4], 1.33%; in assay [5], 1.31%; in assay [6] it was 3.03%. In addition, the inhibition in assay [7] is 3.28%; in assay [8], -4.32%; in assay [9] it was -3.64%; in assay [10], -2.25%; in [11], -0.4%; in assay [12] it was 2.75%. Besides, the inhibition in [13] came out at 1.85%; in assay [14], 0.68%; in assay [15], 3.52%; in assay [16] it was 0.25%; in [17], 2.54%; in assay [18], 1.22%. The values for the inhibition in assay [19] and in assay [20] were 5.05% and 1.07%, respectively.
For the molecule `COc1cc2c(cc1Nc1nc(N3CCc4ccccc43)c3cc[nH]c3n1)N(C(=O)CN(C)C)CC2`, the inhibition came to 4.16% in [1]; 3.44% in assay [2]; 4.36% in [3]; 0.89% in assay [4]; 1.19% in assay [5]; 1.31% in assay [6]. Moreover, the inhibition in assay [7] is 2.24%; in [8], 0.19%; in assay [9] it was -1.41%; in assay [10] it was -3.46%; in [11] it was -0.54%; in assay [12], 0.52%. Also, the inhibition in [13] is 1.73%; in assay [14], 0.54%; in [15], -0.96%; in assay [16] it was 0.88%; in assay [17], -0.63%; in [18] it was 1.56%. Besides, the inhibition in assay [19] came out at 2.24%; in assay [20], 1.05%.
In the case of `O=C1Nc2ccc(C(=O)c3ccco3)cc2C1=Cc1cc(Cl)c(O)c(Cl)c1`, the inhibition was 21.4% in [1]; 1.1% in [2]; 3.96% in [3]; 1.29% in [4]; 0.81% in [5]; 2.57% in [6]. The inhibition turned out to be 3.42% in assay [7]; 0.93% in assay [8]; 5.07% in [9]; 1.03% in assay [10]; 0.19% in [11]; 3.7% in assay [12]. In addition, the inhibition came out at 15.1% in assay [13]; 3.27% in [14]; 13.7% in [15]; 3.29% in assay [16]; 12.9% in assay [17]; 5.53% in assay [18]. Moreover, the inhibition in assay [19] is 17.7%; in [20], 3.59%.
In the case of `CC(C)=Cc1cccc2c1/C(=N/Nc1ccc(S(N)(=O)=O)cc1)C(=O)N2`, the inhibition in [1] was 35.5%; in assay [2], -2.27%; in assay [3], 1.28%; in [4], 0.39%; in assay [5] it was 1.15%; in assay [6], 0.22%. The inhibition was 1.61% in [7]; 8.32% in [8]; 3.26% in [9]; 7.25% in assay [10]; -0.47% in assay [11]; 1.22% in assay [12]. Moreover, the inhibition is 9.2% in assay [13]; 2.39% in assay [14]; 13.8% in [15]; 2.77% in [16]; 26.6% in assay [17]; 3% in assay [18]. The values for the inhibition in [19] and in assay [20] were 18.2% and 0.99%, respectively.
Take `Cc1cccc(-c2n[nH]cc2-c2ccc3ncccc3n2)n1`: the inhibition is 2.02% in assay [1]; -2.12% in assay [2]; 3.22% in assay [3]; -2.02% in assay [4]; -0.91% in assay [5]; 0.55% in assay [6]. Besides, the inhibition in assay [7] is 1.22%; in assay [8], -7.66%; in [9] it was -3.76%; in [10], -5.68%; in assay [11], -8.92%; in assay [12] it was 4.1%. Also, the inhibition in assay [13] worked out at 29.4%; in assay [14], 5.48%; in assay [15], 35.5%; in assay [16], 2.99%; in assay [17], 35.3%; in [18], 3.21%. The inhibition was 29.6% in assay [19] and -0.61% in assay [20].
For `[O-][S+]1CCN(Cc2ccc(-c3ccc4ncnc(Nc5ccc(OCc6ccccc6)c(F)c5)c4c3)o2)CC1`, the inhibition in assay [1] was 5.46%; in [2] it was 1.29%; in assay [3], 5.06%; in assay [4] it was 0.28%; in assay [5] it was -0.13%; in [6] it was 1.32%. Also, the inhibition in assay [7] was 1.96%; in assay [8], -1.94%; in assay [9] it was -2.2%; in assay [10], 2.21%; in assay [11] it was -0.59%; in assay [12], 1.66%. For the same molecule, the inhibition in assay [13] was determined as 2.97%; in [14], 2.03%; in [15], 0.51%; in assay [16], 2.17%; in [17], 0.04%; in assay [18], 1.58%. The inhibition is 0.89% in assay [19] and 1.21% in assay [20].
With `COc1cc(C=NNc2ncnc3c2cnn3-c2ccccc2)ccc1O`, the inhibition in assay [1] is 13.3%; in assay [2], 4.14%; in assay [3], 5.41%; in [4], 2.39%; in assay [5], 1.53%; in assay [6] it was 2.39%. For the same molecule, the inhibition in [7] is 2.83%; in assay [8], -3.08%; in assay [9], 0.18%; in assay [10], 5.73%; in assay [11], 2.62%; in [12] it was 24.9%. In addition, the inhibition in assay [13] amounted to 77.9%; in assay [14] it was 40.3%; in assay [15], 84.9%; in assay [16] it was 40.1%; in assay [17], 88.5%; in [18], 50.5%. For the same molecule, the values for the inhibition in assay [19] and in assay [20] were 88.7% and 32%, respectively.
For the molecule `CN(C)c1cc2c(Nc3ccc4nc(Cc5ccccc5)[nH]c4c3)ncnc2cn1`, the inhibition was -0.63% in [1]; 8.36% in assay [2]; 8.45% in [3]; 2.07% in [4]; 1.52% in assay [5]; 6.44% in assay [6]. Further, the inhibition in assay [7] was 7.25%; in assay [8], 9.58%; in assay [9], -7.55%; in assay [10] it was 7.15%; in assay [11], -5.69%; in [12], 3%. The inhibition in [13] is 2.89%; in assay [14] it was 6.52%; in assay [15], 4.37%; in [16] it was 2.81%; in assay [17] it was 3.14%; in [18] it was 6.01%. For the same molecule, the inhibition in assay [19] came out at 5.74%; in assay [20], 5.24%.
As to `CCn1c(-c2nonc2N)nc2c(C#CC(C)(C)O)nc(OC[C@@H](N)c3ccccc3)cc21`, the inhibition in [1] is 14.1%; in assay [2] it was -5.15%; in assay [3], 1.43%; in assay [4] it was 3.89%; in assay [5], 36.3%; in [6], -1.93%. Besides, the inhibition in [7] is 0.72%; in [8], 87%; in assay [9], 87.7%; in assay [10], 90.8%; in assay [11], 91.4%; in [12] it was -1.82%. For the same molecule, the inhibition was 1.65% in [13]; 0.8% in assay [14]; -0.27% in [15]; 1.41% in [16]; 0.68% in assay [17]; 0.61% in [18]. Further, the inhibition in assay [19] is -0.28%; in [20], 0.08%.
For `CCn1c(-c2nonc2N)nc2ccncc21`, the inhibition in [1] was 0.2%; in assay [2], 6.53%; in assay [3], 2.38%; in assay [4], -0.38%; in assay [5] it was 1.82%; in [6] it was 0.96%. Moreover, the inhibition is 1.02% in [7]; -6.36% in assay [8]; -8.04% in assay [9]; -9.63% in assay [10]; -3.52% in [11]; 1.78% in [12]. In addition, the inhibition was -1.53% in assay [13]; -0.24% in [14]; -0.08% in assay [15]; 0.64% in [16]; 3.06% in assay [17]; 3.21% in assay [18]. In addition, the inhibition in assay [19] was -0.21%; in assay [20], -0.01%.
Turning to `Cc1ccc(NC(=O)c2ccnc(N3CCCC3)c2)cc1-c1ccc(C(=O)NCC2CC2)cc1`, the inhibition in [1] was found to be 6.65%; in assay [2], 5.46%; in [3] it was 8.39%; in assay [4] it was 1.66%; in [5], 0.96%; in assay [6], 4.52%. The inhibition in [7] was 5.08%; in assay [8] it was -9.56%; in assay [9], -5.63%; in assay [10], -2.61%; in assay [11] it was -7.72%; in assay [12], 1.9%. The inhibition worked out at 5.48% in assay [13]; 3% in assay [14]; 2.43% in assay [15]; 0.54% in assay [16]; 9.12% in assay [17]; 2.92% in assay [18]. The inhibition in assay [19] was determined as 12.4%; in assay [20] it was 0.94%.
Turning to `Cc1ccc(C(=O)NC2CCCCC2)cc1-c1ccc(C(=O)NCC2CC2)cc1`, the inhibition in [1] is -1.45%; in [2], 6.65%; in [3], 4.6%; in [4], 2.09%; in assay [5], 1.97%; in assay [6], 4.22%. For the same molecule, the inhibition in assay [7] is 4.44%; in [8] it was 4.34%; in [9], 13.6%; in assay [10], -2.81%; in [11] it was -8.15%; in assay [12], 0.94%. The inhibition in [13] was -0.03%; in assay [14], 4.41%; in [15], 0.31%; in assay [16] it was 3.58%; in assay [17], 2.26%; in [18], 3.13%. The results for the inhibition in [19] and in assay [20] were 2.92% and 1.36%, respectively.
`Fc1cccc(COc2ccc(Nc3ncnc4sc(-c5cccs5)cc34)cc2Cl)c1`: the inhibition in [1] is -0.58%; in [2], 1.63%; in [3], 1.64%; in [4], -0.69%; in assay [5], -1.1%; in assay [6], -0.01%. The inhibition is 2.7% in [7]; -2.5% in [8]; -7.05% in assay [9]; -3.68% in [10]; -8.25% in assay [11]; 0.56% in assay [12]. Besides, the inhibition in assay [13] is 1.97%; in assay [14], 1.28%; in assay [15], 3.54%; in assay [16], 1.53%; in [17] it was 2.68%; in assay [18], 0.76%. In addition, the inhibition in [19] came out at 2.11%; in [20], 1.08%.
